# Measured values: PubChem BioAssay (NCATS)
# Values joined by “and” are separate entries in the source; they are usually repeats but may differ in a detail not shown here. Equal values may be shown once. Inconclusive results are not listed. Active and inactive are the calls of the source. Unless noted, calls come from the whole dose curve.
# Key:
# [1] = molecular target: Bile acid receptor (Homo sapiens) (UniProt Q96RI1); assay: qHTS assay for small molecule agonists of farnesoid X receptor signaling (AID 588527); details: HEK293T FXR-UAS-bla, beta-lactamase ratio, 16 h; activation: stronger effect = higher value;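 note: series mostly up to about 77 µM; 0% = vehicle basal and 100% = reference agonist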
# In short: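 Quantitative HTS used FXR-UAS-bla HEK293T cells with 16 h compound incubation at 37 C. EC50 values came from concentration-response curves normalized to chenodeoxycholic acid.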
# [2] = molecular target: Bile acid receptor (Homo sapiens) (UniProt Q96RI1); assay: qHTS assay for small molecule antagonists of farnesoid X receptor signaling (AID 588526); note: potency is the fitted concentration of half-maximal effect
# In short: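 Antagonist mode: titrated compounds tested against chenodeoxycholic acid stimulation (normalized to 50 uM CDCA and DMSO) in GeneBLAzer HEK293T cells for 16 h. Beta-lactamase read by CCF4 fluorescence; IC50 from Hill fits.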
# [3] = qHTS assay for small molecule antagonists of peroxisome proliferator-activated receptor delta signaling (AID 588535; active = well fitted inhibition curve with a large enough effect in the signal ratio, with a control signal flat, not every such curve was filed as active; the % refers to the signal ratio;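 for max response: cells co-treated with a PPAR-delta agonist as stimulator during compound exposure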); details: HEK293T PPARd-UAS-bla, beta-lactamase FRET ratio, 18 h; 460 nm channel
# In short: (§1)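 Antagonist-mode beta-lactamase reporter (GeneBLAzer PPAR-delta-UAS-bla) in HEK293T cells, 2% charcoal/dextran FBS, 4000 cells/well. Compound titrations, 18 h at 37 C; CCF4 ratio read, IC50 and efficacy from Hill fits.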
# [4] = molecular target: Peroxisome proliferator-activated receptor delta (Homo sapiens) (UniProt Q03181); assay: as above
# In short: as §1
# [5] = molecular target: Vitamin D3 receptor (Homo sapiens) (UniProt P11473); assay: qHTS assay for small molecule antagonists of vitamin D receptor signaling (AID 588541);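 note: receptor activated by calcitriol during compound treatment; series mostly up to about 77 µM; % is set by controls: 0 for no effect and ±100 for the full control effect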
# In short: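 VDR-UAS-bla HEK293T cells in 2% charcoal-stripped FBS were stimulated with 1-alpha,25-dihydroxyvitamin D3 (3 nM final) plus compound for 16 h at 37 C. The beta-lactamase CCF4 readout was normalized to 50 nM agonist and DMSO, and Hill fits gave IC50.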
# [6] = molecular target: Vitamin D3 receptor (Homo sapiens) (UniProt P11473); assay: qHTS assay for small molecule agonists of vitamin D receptor signaling (AID 588543);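 note: 0% = DMSO basal and 100% = reference agonist control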
# In short: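 Reporter cells (HEK293T, VDR-UAS-bla) were seeded in medium with 2% charcoal-stripped serum and incubated 5 h, then compounds in concentration series were added for 16 h at 37 °C. Stimulation was scaled between DMSO basal and 50 nM 1α,25-dihydroxyvitamin D3.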
# [7] = molecular target: Thyroid hormone receptor beta (Homo sapiens) (UniProt P10828); assay: qHTS assay for small molecule agonists of thyroid hormone receptor beta signaling (AID 588545)
# In short: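 In this cell-based screen, titrated compounds act on HEK 293 cells held in medium with 2% charcoal/dextran FBS, NEAA and pyruvate for 18 hrs at 37 C. Responses are expressed relative to T3 (10 nM) as 100% and basal DMSO as 0%.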
# [8] = qHTS assay for small molecule antagonists of retinoid X receptor alpha signaling (AID 588546; active = well fitted inhibition curve with a large enough effect in the signal ratio, with a control signal flat, not every such curve was filed as active; the % refers to the signal ratio;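 note: cells stimulated with 9-cis-retinoic acid as agonist; % is set by controls: 0 for no effect and ±100 for the full control effect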); details: HEK293T RXRa-UAS-bla, beta-lactamase ratio, antagonist mode; measured here: W530 green channel, cytotoxicity proxy
# In short: (§2)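 Beta-lactamase reporter inhibition, read as CCF4 fluorescence ratio (ex 405, em 460/530 nm) after 2 h at RT. HEK293T UAS-bla cells, 2500/well, were stimulated with 9-cis-RA at 500 or 100 nM final alongside test compound for 18 h at 37 C.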
# [9] = molecular target: Retinoic acid receptor RXR-alpha (Homo sapiens) (UniProt P19793); assay: as above; details: HEK293T RXRa-UAS-bla, beta-lactamase ratio, antagonist mode
# In short: as §2
# [10] = qHTS assay for small molecule activators of the p53 signaling pathway (AID 651743; active = well fitted activation curve with a large enough effect in the signal ratio, not every such curve was filed as active; the % refers to the signal ratio; note: series mostly up to about 92 µM; % of control where 0% means no effect); details: HCT-116 p53RE-bla, beta-lactamase FRET ratio, 16 h; activation: stronger effect = higher value
# In short: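 p53RE-bla HCT-116 cells carrying a beta-lactamase reporter under p53 response elements were exposed to compounds for 16 hours at 37 C. Reporter activity read as fluorescence after 2 hours at room temperature with LiveBLAzer B/G FRET substrate.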
# [11] = qHTS assay for small molecule activators of the nuclear factor-kappa B (NF-kB) signaling pathway (AID 651749; active = well fitted activation curve with a large enough effect in the signal ratio; the % refers to the signal ratio; note: series mostly up to about 77 µM; % of control where 0% means no effect); details: NF-kB-bla ME-180 cells, beta-lactamase FRET ratio, 16 h; activation: stronger effect = higher value
# In short: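 NF-kB-bla ME-180 cells carrying a beta-lactamase reporter under an NF-kB response element, 2,000 cells/well, exposed to compound for 16 hr at 37C; FRET-based beta-lactamase fluorescence read-out of pathway activation.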
# [12] = molecular target: Peroxisome proliferator-activated receptor alpha (Homo sapiens) (UniProt Q07869); assay: qHTS assay for small molecule agonists of the peroxisome proliferator-activated receptor alpha (PPARalpha) signaling pathway (AID 651778; active = well fitted curve in the direction sought with a large enough effect; an effect the other way counts as inactive or inconclusive; note: % of control where 0% means no effect); details: PathHunter PPARalpha complementation, chemiluminescence, 6 h; max response: stronger effect = higher value
# In short: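 Enzyme-fragment complementation assay in which ligand-bound PPARalpha translocates and forms an active enzyme that generates chemiluminescence. Cells were plated overnight, exposed to compound for 6 hr at 37 C, and then given detection reagent for 60 min at room temperature.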
# [13] = qHTS assay for small molecule agonists of the antioxidant response element (ARE) signaling pathway measured by Nrf2-dependant transcriptional activity - cell viability counter screen (AID 720653; active = well fitted curve in the direction sought with a large enough effect in the repeat runs; an effect the other way counts as inactive or inconclusive; note: % is set by controls: 0 for no effect and ±100 for the full control effect); details: ARE-bla HepG2 viability, CellTiter-Glo ATP luminescence, 16 h; max response: stronger effect = lower value
# In short: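 ARE-bla HepG2 cells treated with compounds for 16 h at 37C; this counter screen measures viability as intracellular ATP by CellTiter-Glo luminescence after 30 min at room temperature.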
# [14] = qHTS assay for cell viability of HEK293 cells (AID 743288; active = well fitted curve in the direction sought with a large enough effect; an effect the other way counts as inactive or inconclusive; note: % is set by controls: 0 for no effect and ±100 for the full control effect; nearly all actives have a fitted effect of over 50% in size); details: ATP luminescence (CellTiter-Glo), 18 h; max response: stronger effect = lower value
# In short: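 HEK293 parental, 2,000 cells/well; ≥5 h pre-incubation 37 C; pintool compound addition; 18 h, 37 C; CellTiter-Glo 30 min RT; luminescence read.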
# [15] = qHTS assay for cell viability of the p53RE-bla HCT-116 cell line (AID 743292; active = well fitted curve in the direction sought with a large enough effect; an effect the other way counts as inactive or inconclusive; note: % is set by controls: 0 for no effect and ±100 for the full control effect; nearly all actives have a fitted effect of over 55% in size)
# In short: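 Luminescent ATP quantitation (CellTiter-Glo) served as the viability read-out; reagent was added after 16 h compound exposure at 37 C and read after 30 min at room temperature. Cells: p53RE-bla HCT-116, 4,000 per well.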
# [16] = molecular target: Retinoic acid receptor RXR-alpha (Homo sapiens) (UniProt P19793); assay: qHTS assay for small molecule agonists of retinoid X receptor alpha signaling (AID 588544);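 note: 0% = DMSO basal wells and 100% = reference agonist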
# [17] = qHTS assay for small molecule agonists of the antioxidant response element (ARE) signaling pathway measured by Nrf2-dependant transcriptional activity (AID 720636; active = well fitted curve in the direction sought with a large enough effect in the repeat runs; an effect the other way counts as inactive or inconclusive;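 note: HepG2 cells with an ARE-driven luciferase reporter; % of control where 0% means no effect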)
# In short: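 HepG2 ARE-luc reporter line, 1% dialyzed FBS; 6 hr attachment at 37 C, compound pinned in, 16 hr at 37 C/5% CO2; ONE-Glo, 30 min RT, luminescence read.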
# [18] = qHTS assay for environmental chemicals that activate the Aryl hydrocarbon Receptor (AhR) signaling pathway (AID 651777; active = well fitted curve in the direction sought with a large enough effect; an effect the other way counts as inactive or inconclusive; note: % of control where 0% means no effect; nearly all actives have a fitted effect of over 15% in size); details: 1A2-DRE human hepatoma cells, luciferase, 24 h; activation: stronger effect = higher value
# In short: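 Luminescence read-out: One-Glo added for 30 min at RT after 24 hr compound treatment (37 C, 5% CO2) of human hepatoma cells expressing a DRE/CYP1A2 promoter–luciferase reporter; increased signal indicates AhR activation.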
# [19] = molecular target: Nuclear receptor subfamily 1 group I member 2 (Rattus norvegicus) (UniProt Q9R1A7); assay: qHTS assay for small molecule activators of the rat pregnane X receptor (rPXR) signaling pathway (AID 651751; call rule not given here; note: 0% is about no effect); details: rPXR reporter cells, luciferase (One-Glo), 24 h
# Chain of Nuclear receptor subfamily 1 group I member 2 (Rattus norvegicus) (Q9R1A7 whole entry, looked up): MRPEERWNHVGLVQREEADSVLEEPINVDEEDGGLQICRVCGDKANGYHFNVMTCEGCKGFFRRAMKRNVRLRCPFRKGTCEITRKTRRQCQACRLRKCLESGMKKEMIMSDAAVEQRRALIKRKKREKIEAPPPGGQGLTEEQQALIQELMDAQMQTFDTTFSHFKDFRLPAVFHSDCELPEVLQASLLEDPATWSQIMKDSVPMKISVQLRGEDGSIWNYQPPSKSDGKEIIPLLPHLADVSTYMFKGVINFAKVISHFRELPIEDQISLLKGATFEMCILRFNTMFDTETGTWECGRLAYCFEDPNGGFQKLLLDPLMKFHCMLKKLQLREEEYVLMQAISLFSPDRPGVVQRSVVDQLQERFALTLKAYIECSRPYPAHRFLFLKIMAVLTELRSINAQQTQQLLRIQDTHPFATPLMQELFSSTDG
# Chain of Vitamin D3 receptor (Homo sapiens) (P11473 whole entry, looked up): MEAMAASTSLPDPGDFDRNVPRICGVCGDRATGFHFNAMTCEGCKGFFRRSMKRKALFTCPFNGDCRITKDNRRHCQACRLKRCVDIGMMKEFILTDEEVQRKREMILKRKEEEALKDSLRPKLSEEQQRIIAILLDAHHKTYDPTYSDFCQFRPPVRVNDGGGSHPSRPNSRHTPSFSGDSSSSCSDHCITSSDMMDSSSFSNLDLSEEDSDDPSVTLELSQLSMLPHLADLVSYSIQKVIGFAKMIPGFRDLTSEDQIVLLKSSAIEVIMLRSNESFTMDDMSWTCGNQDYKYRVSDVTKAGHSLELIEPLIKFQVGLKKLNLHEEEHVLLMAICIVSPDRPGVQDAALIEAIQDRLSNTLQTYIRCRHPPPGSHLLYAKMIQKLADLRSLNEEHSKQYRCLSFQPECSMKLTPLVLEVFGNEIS
# Chain of Peroxisome proliferator-activated receptor alpha (Homo sapiens) (Q07869 whole entry, looked up, the tested form may be a part): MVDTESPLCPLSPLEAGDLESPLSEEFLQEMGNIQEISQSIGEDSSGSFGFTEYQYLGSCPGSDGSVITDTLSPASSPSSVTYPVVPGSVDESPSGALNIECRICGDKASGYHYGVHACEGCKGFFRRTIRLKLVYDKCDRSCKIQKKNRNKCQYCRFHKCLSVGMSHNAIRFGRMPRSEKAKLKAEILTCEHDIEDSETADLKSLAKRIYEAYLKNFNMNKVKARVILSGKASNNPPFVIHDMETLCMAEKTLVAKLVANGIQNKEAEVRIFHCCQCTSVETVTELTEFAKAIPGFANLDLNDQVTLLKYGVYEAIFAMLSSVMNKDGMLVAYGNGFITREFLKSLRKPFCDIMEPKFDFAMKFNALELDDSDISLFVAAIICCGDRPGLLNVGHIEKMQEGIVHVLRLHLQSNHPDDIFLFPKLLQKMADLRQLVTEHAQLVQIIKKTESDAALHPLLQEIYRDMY
# Chain of Bile acid receptor (Homo sapiens) (Q96RI1 whole entry, looked up): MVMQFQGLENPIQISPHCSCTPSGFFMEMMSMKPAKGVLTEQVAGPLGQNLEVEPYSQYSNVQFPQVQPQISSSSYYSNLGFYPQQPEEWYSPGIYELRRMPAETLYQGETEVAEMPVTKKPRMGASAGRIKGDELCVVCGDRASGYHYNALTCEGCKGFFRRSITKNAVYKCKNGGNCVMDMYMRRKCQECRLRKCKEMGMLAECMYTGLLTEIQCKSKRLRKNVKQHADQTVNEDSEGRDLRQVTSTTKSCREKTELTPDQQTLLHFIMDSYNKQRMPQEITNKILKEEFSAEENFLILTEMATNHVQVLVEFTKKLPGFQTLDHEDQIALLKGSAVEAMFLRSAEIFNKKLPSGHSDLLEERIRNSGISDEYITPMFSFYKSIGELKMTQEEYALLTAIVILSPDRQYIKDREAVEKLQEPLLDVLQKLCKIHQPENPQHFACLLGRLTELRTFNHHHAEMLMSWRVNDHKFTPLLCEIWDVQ
# Chain of Thyroid hormone receptor beta (Homo sapiens) (P10828 whole entry, looked up): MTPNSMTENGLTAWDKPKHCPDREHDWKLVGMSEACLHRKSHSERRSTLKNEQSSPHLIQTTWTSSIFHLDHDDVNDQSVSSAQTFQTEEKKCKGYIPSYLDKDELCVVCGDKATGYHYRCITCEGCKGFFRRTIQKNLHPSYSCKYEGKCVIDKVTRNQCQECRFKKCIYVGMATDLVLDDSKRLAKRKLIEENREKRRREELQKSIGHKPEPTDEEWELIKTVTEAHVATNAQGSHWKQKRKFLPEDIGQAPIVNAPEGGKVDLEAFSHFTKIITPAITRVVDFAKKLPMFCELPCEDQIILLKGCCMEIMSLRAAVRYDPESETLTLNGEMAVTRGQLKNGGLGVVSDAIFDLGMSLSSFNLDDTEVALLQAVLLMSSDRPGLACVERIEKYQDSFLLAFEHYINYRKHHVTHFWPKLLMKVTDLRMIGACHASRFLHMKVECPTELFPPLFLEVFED
# Chain of Peroxisome proliferator-activated receptor delta (Homo sapiens) (Q03181 whole entry, looked up): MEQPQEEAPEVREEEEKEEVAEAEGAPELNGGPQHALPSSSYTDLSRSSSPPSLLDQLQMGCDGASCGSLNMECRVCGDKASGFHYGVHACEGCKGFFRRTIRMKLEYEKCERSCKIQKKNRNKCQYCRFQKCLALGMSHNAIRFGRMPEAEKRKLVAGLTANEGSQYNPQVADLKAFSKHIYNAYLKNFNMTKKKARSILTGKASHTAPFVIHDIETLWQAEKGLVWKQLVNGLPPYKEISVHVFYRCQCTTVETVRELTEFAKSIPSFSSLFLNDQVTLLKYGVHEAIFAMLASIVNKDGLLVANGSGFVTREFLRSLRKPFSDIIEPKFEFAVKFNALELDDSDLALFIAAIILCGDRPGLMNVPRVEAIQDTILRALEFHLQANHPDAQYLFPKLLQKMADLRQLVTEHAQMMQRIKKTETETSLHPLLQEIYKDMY
# Chain of Retinoic acid receptor RXR-alpha (Homo sapiens) (P19793 whole entry, looked up): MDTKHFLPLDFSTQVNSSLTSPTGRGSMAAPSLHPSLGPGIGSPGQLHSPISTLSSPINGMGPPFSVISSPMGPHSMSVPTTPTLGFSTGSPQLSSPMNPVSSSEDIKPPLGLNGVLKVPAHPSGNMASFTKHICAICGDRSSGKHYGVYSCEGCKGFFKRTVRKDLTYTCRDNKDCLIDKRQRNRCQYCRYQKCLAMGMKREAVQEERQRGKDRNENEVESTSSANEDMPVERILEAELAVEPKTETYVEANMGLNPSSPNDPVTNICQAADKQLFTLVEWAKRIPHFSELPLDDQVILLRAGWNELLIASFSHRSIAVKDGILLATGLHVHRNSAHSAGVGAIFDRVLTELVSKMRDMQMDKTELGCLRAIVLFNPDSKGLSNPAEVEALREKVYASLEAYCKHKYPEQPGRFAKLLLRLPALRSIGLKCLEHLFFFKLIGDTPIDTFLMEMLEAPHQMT
compound,measurement,setting,value
CC(=O)Nc1cccc(N)c1,activation,[1],-3.44% (inactive)
CCN(Cc1c(F)cccc1Cl)c1c([N+](=O)[O-])cc(C(F)(F)F)cc1[N+](=O)[O-],activation,[1],8.75% (inactive)
CCOCCO,activation,[1],0.436% (inactive)
CCO[Si](CCC#N)(OCC)OCC,activation,[1],0.364% (inactive)
CCCCCCCC/C=C\CCCCCCCC(=O)N(CCO)CCO,activation,[1],0.527% (inactive)
CCCCOCCO,activation,[1],-0.315% (inactive) and -0.896% (inactive) and 3.38% (inactive)
Nc1nc2ccccc2[nH]1,activation,[1],3.95% (inactive)
Nc1ccc(N=Nc2ccccc2)c(N)c1,activation,[1],-2.91% (inactive)
CC(C)c1ccccc1,activation,[1],-3.82% (inactive)
CNc1cnn(-c2cccc(C(F)(F)F)c2)c(=O)c1Cl,Potency,[2],inactive
same,max response,[3],18.9%
same,Potency,[4],inactive
same,Potency,[5],inactive
same,outcome,[6],inactive
same,Potency,[7],inactive
same,max response,[8],-2.6%
same,max response,[9],8.14% (inactive)
same,activation,[10],1.24% (inactive)
same,activation,[11],-1.53% (inactive)
same,max response,[12],-1.19% (inactive)
same,max response,[13],3.99% (inactive)
same,max response,[14],-7.33% (inactive)
same,Potency,[15],inactive
CCC(CC)Nc1c([N+](=O)[O-])cc(C)c(C)c1[N+](=O)[O-],Potency,[2],inactive
same,max response,[3],-38.2%
same,Potency,[4],inactive
same,Potency,[5],inactive
same,outcome,[6],inactive
same,Potency,[16],inactive
same,Potency,[7],inactive
same,activation,[10],-0.326% (inactive)
same,activation,[11],-1.58% (inactive)
same,max response,[12],-0.0369% (inactive)
same,Potency,[17],inactive
same,max response,[14],-2.98% (inactive)
same,Potency,[15],inactive
CCCCNS(=O)(=O)c1ccccc1,activation,[1],2.61% (inactive)
O=C(O)CCCCCCC(=O)O,activation,[1],1.16% (inactive)
CS/C(=N\O)C(=O)N(C)C,activation,[1],-1.99% (inactive)
CC/C=C/C/C=C/C/C=C/CCCCCCCC(=O)OCC,activation,[1],1.74% (inactive)
O=c1oc2cc(O)ccc2c2oc3cc(O)ccc3c12,activation,[1],8.73% (inactive)
Oc1ccc(C(c2ccc(O)cc2)C(Cl)(Cl)Cl)cc1,activation,[1],0.126% (inactive)
O=Cc1ccccc1Cl,activation,[1],0.21% (inactive)
O=C/C(Cl)=C(/Cl)C(=O)O,Potency,[2],44.7 µM (active)
same,outcome,[6],inactive
same,Potency,[7],inactive
same,activation,[18],5.71% (inactive)
same,max response,[12],-1.15% (inactive)
same,max response,[13],-4.23% (inactive)
same,Potency,[15],inactive
same,max response,[19],-11.2% (inactive)
